Only some compounds are listed: those with a hit (about 2.4% of all), similar ones and a draw of the others.
POLB inh: inhibitors of human DNA polymerase beta; P06746; Pol beta primer extension/strand displacement, fluorescence kinetic; Potency, µM (doses to about 114 µM), without a hit: top-dose activity change, negative = inhibition, most hits filed as inhibitors; actives 1.3% (n = 340,000); AID 485314; note: % is set by controls: 0 for no effect and ±100 for the full control effect
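Pol beta (10 nM) was preincubated with compound for 15 min at room temperature. The reaction was then started with 50 nM substrate and read immediately and after a further 10 min at room temperature.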
Pol kappa inh-1: inhibitors of human DNA polymerase kappa. purified Pol kappa, fluorescent DNA synthesis assay, 10 min. Q9UBT6. Potency, µM (titrated, usually from 107 µM), for the others: top-dose activity, negative = inhibition, usual class: inhibitors. actives 0.53% (n = 400,000); note: % is set by controls: 0 for no effect and ±100 for the full control effect
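Enzyme at 10 nM met test compounds for 15 min at room temperature. Substrate addition (50 nM final) began the reaction, which was monitored by fluorescence at 0 and 10 min.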
TDP1 inh: TDP1 (human) enzyme inhibition; Q9NUW8; recombinant TDP1, AlphaScreen DNA substrate cleavage; Potency, µM (doses to about 130 µM), for the others: at the highest dose activity change, negative = inhibition, actives largely listed as inhibitors; actives 0.28% (n = 350,000); AID 485290; note: % is set by controls: 0 for no effect and ±100 for the full control effect; nearly all actives have a fitted effect of over 40% in size
Target sequence (Q9NUW8 whole entry, looked up): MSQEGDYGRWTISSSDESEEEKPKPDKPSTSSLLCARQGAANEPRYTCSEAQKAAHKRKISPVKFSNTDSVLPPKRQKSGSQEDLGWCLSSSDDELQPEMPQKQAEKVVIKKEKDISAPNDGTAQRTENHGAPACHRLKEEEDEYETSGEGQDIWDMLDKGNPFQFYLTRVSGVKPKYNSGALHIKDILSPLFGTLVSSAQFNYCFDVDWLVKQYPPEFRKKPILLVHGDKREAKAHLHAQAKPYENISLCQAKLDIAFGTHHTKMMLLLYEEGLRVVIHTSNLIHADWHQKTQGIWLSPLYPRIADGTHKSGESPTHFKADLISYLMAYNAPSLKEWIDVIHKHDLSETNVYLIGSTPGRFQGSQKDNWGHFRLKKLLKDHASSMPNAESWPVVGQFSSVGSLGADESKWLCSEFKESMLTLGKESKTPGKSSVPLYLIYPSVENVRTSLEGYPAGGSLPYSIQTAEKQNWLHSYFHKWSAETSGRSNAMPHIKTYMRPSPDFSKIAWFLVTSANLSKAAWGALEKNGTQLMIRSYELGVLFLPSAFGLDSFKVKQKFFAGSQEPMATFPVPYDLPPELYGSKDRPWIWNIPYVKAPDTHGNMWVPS
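Steps: enzyme plus compound, 15 min RT; add biotin/phosphotyrosine-FITC oligonucleotide (15 nM final), react 5 min; add donor/acceptor beads (10 ug/ml final), 10 min; read AlphaScreen. Tdp1 at 1 nM final.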
FEN1 inh: blocks human flap endonuclease 1 | AID 588795 | Recombinant FEN1 flap cleavage, fluorescence, 15 min | actives 0.35% (n = 390,000) | Potency, µM (top dose mostly 114 µM), for the others: at the top dose activity change, negative = inhibition, usual class: inhibitors; note: % is set by controls: 0 for no effect and ±100 for the full control effect; nearly all actives have a fitted effect of over 65% in size
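Quantitative HTS format: each compound was titrated, incubated with 10 nM nuclease for 15 min at room temperature, then challenged with flap substrate at 50 nM final. Signal change over 15 min gave concentration–effect curves.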
Pol iota inh: inhibitors of human DNA polymerase iota; Q9UNA4; Pol iota fluorescent replication assay, 10 min; Potency, µM (series often up to 115 µM), for inactives: at the highest dose activity, negative = inhibition, hits mostly inhibitors; actives 1% (n = 390,000)
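Fluorescent replication assay read twice, at 0 min and 10 min after adding 50 nM (final) substrate. Enzyme (10 nM) and compounds were first incubated 15 min at room temperature; enzyme-free buffer wells were negative controls.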
Pol eta inh-1: inhibitors of human DNA polymerase eta; Q9Y253; recombinant Pol eta, fluorescent DNA replication assay; Potency, µM (highest dose often 114 µM), inactives show at the top dose activity change, negative = inhibition, actives largely listed as inhibitors; actives 1.2% (n = 390,000); AID 588591; note: % is set by controls: 0 for no effect and ±100 for the full control effect
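Fluorescent replication assay: 50 nM final substrate added after a 15 min room-temperature compound preincubation with 10 nM enzyme. Signal taken at 0 min and again at 10 min.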
POLI cherry-pick: Inhibitors of human DNA polymerase iota, confirmation | Potency, µM, usual class: inhibitors | Pol iota primer extension, TAMRA/BHQ fluorescence | shares compounds with Pol kappa inh-1 | AID 720496 | actives 77% (n = 1,500)
Pol kappa inh-2: Pol kappa (human) inhibition, cherry-pick confirmation. shares compounds with Pol eta inh-1. purified Pol-kappa, fluorescent strand-displacement substrate. Potency, µM, actives largely listed as inhibitors. actives 76% (n = 920). AID 720501
Pol eta inh-2: Pol eta (human) inhibition, cherry-pick confirmation. shares compounds with Pol eta inh-1. Pol eta primer extension, TAMRA/BHQ fluorescence, 10 min. Potency, µM, most hits filed as inhibitors. actives 64% (n = 2,600). AID 720502
* hit, by the source's call. Calls come from the whole dose curve; as a rule, active = well fitted curve in the direction sought with a large enough effect; inconclusive = small, poorly fitted or top-dose-only effect, or another doubt; inactive = no such curve, though single readings can be large; an effect the other way counts as inactive or inconclusive. Potency is the fitted concentration of half-maximal effect.

For Nc1ccc(S(=O)(=O)N2CCN(S(=O)(=O)c3ccc4c(c3)OCCO4)CC2)cc1 the results were TDP1 inh 0%.
For COc1ccc2c(C)cc(SCC(=O)Nc3nsc(-c4ccc(C)cc4)n3)nc2c1 the results were POLB inh 5%, Pol kappa inh-1 12%, TDP1 inh 4%, FEN1 inh 2%, Pol iota inh -23% and Pol eta inh-1 -9%.
For Cc1ccc(-c2[nH]ncc2CNC(C)c2ccccc2)cc1 (stereo not given) the results were Pol kappa inh-1 14%, TDP1 inh 5%, FEN1 inh 6% and Pol iota inh 15%.
Screening Cc1ccc(C(=O)O)cc1-c1ccc(C=C2C(=O)c3ccccc3C2=O)o1 returned POLB inh 32µM*, Pol kappa inh-1 79µM*, TDP1 inh -2%, FEN1 inh inconclusive, Pol iota inh inconclusive, Pol eta inh-1 7.9µM*, POLI cherry-pick 42* and Pol eta inh-2 27*.
Screening Nc1nc2c(s1)CCc1c-2cnn1-c1ccccc1 returned POLB inh inconclusive, Pol kappa inh-1 -4%, TDP1 inh 7%, FEN1 inh 18µM*, Pol iota inh 14µM*, Pol eta inh-1 79µM*, POLI cherry-pick 24* and Pol eta inh-2 67*.
Screening CCc1ccc(/C=C2/SC(N3CCOCC3)=NC2=O)cc1 returned POLB inh 22%, Pol kappa inh-1 4%, FEN1 inh 4%, Pol iota inh 40% and Pol eta inh-1 -21%.
For Cc1oc(-c2ccc(Cl)cc2)cc1-c1nn2c(-c3ccoc3C)nnc2s1 the results were POLB inh 3.5µM*, Pol kappa inh-1 inconclusive, FEN1 inh -1%, Pol iota inh inconclusive, Pol eta inh-1 4.5µM*, POLI cherry-pick inconclusive and Pol eta inh-2 76*.
For Cc1cc[n+](-c2[nH]c(=O)sc2/C=N/N=C(\[O-])c2ccncc2)cc1 the results were POLB inh inconclusive, Pol kappa inh-1 inconclusive, TDP1 inh 40µM*, FEN1 inh -27%, Pol iota inh 40µM*, Pol eta inh-1 79µM*, POLI cherry-pick 53* and Pol eta inh-2 76*.
For O=C1C=C(Nc2ccccc2C(=O)O)c2ccccc2C1=O the results were POLB inh inconclusive, Pol kappa inh-1 -18%, TDP1 inh 2%, FEN1 inh inconclusive, Pol iota inh 18µM*, Pol eta inh-1 28µM*, POLI cherry-pick 67* and Pol eta inh-2 38*.
For O=C(CC1C(=O)OCCN1Cc1ccccc1)Nc1cccc(Cl)c1 (stereo not given) the results were POLB inh 1%, Pol kappa inh-1 1%, TDP1 inh 5%, FEN1 inh 11%, Pol iota inh -12% and Pol eta inh-1 -5%.
Screening S=c1[nH]nc(-c2cc(-c3ccccc3)n[nH]2)n1/N=C/C=C/c1ccco1 returned POLB inh 22µM*, Pol kappa inh-1 50µM*, TDP1 inh 1%, FEN1 inh inconclusive, Pol iota inh 14µM*, Pol eta inh-1 22µM*, POLI cherry-pick inconclusive, Pol kappa inh-2 24* and Pol eta inh-2 30*.

Source: PubChem (National Center for Advancing Translational Sciences (NCATS))
